Key:
Assay type in all cases: functional
Plasmodium falciparum [1] = test: GSK_TCMDC: Inhibition of Plasmodium falciparum 3D7 in whole red blood cells, using parasite LDH activity as an index of growth. Test compounds present at 2uM
Plasmodium falciparum [2] = test: GSK_TCMDC: Inhibition of Plasmodium falciparum Dd2 in whole red blood cells, using parasite LDH activity as an index of growth. Test compounds present at 2uM
HepG2 = test: GSK_TCMDC: Percent inhibition of human HepG2 cell line. Test compounds present at 10uM.

SMILES	Inhibition (Plasmodium falciparum [1])	Inhibition (Plasmodium falciparum [2])	Inhibition (HepG2)
O=C(O)C(F)(F)F.O=S(=O)(NC1CCCCN(Cc2ccccc2O)C1)c1ccc(C(F)(F)F)cc1 (configuration not stated)	84%	39%	1%
COC(=O)Nc1cc(C(F)(F)F)ccc1N1CCC(CNS(=O)(=O)c2ccc(OC)cc2)CC1	99%	95%	13%
COc1cc2nc(NCCc3ccccc3)nc(NCc3cc(C)no3)c2cc1OC	99%	100%	5%
COc1ccc2ccc(F)c(CCN3CCC(NCc4cc5c(cn4)OCCO5)CC3)c2n1.Cl	96%	36%	15%
N#Cc1ccc2c(c1)CN(C1CCC(NC(=O)C3=Cc4cc(Cl)ccc4OC3)CC1)CCC2 (configuration not stated)	93%	8%	0%
Br.Oc1ccccc1CCNC1CCc2ccccc2C1 (configuration not stated)	96%	95%	0%
O=C(Nc1ccc2c(c1)CN(Cc1ccc(N3CCCC3)o1)CCC2)c1cncs1.O=CO	84%	37%	15%
FC(F)(F)c1ccc(N2CCCN(Cc3cccc(-c4ccccc4CNCc4ccc5c(c4)OCO5)c3)CC2)nc1.O=C(O)C(F)(F)F	87%	11%	23%
CCCCN1CCN(Cc2cccc(NC(=O)c3ccc(Cl)c(Cl)c3)c2)CC1.O=C(O)C(F)(F)F	88%	24%	21%
COc1ccc2ncc(F)c([C@H](O)CN3CCC(NCc4ccc5c(c4)OCCO5)CC3)c2c1.Cl	100%	99%	1%
Cc1ccc2c(c1)c(-c1ccccc1)c(-c1ccccc1)n2CC(O)CN1CCN(CC=Cc2ccccc2)CC1 (configuration not stated)	98%	98%	0%
CN(c1ccccc1C(=O)Nc1ccccc1Oc1ccccc1)S(=O)(=O)c1ccccc1	90%	80%	2%
Br.CC1(C)NC(N)=NC(=N)N1OCCCOc1ccc(N)cc1	96%	95%	66%
c1ccc(-c2[nH]c3ccccc3c2CN2CCC(N3CCCCC3)CC2)nc1	100%	82%	13%
Cl.Cn1nc(C(F)(F)F)cc1-c1ccc(C(=O)Nc2ccc3c(c2)CNCC3(C)C)s1	88%	36%	10%
COc1cc2nc(N3CCC(CNC(=O)c4ccc(-c5ccc(C#N)cc5C)cc4)CC3)nc(N)c2cc1OC	100%	99%	28%
CC[C@H](NC(=O)c1ccc(NC(=O)OC(C)(C)C)cc1)C(=O)N[C@@H](CO)C(=O)NCCCCc1ccccc1	98%	94%	0%
Cc1cc(Nc2ccnc(-c3ccc(Cl)cc3)n2)ccn1	94%	23%	6%
Cc1ccc(CNC(=O)c2cc3c(=O)n4ccccc4nc3n(CCCN3CCOCC3)c2=N)cc1	92%	5%	21%
O=C(Nc1ccc(Br)c(Cl)c1)c1cc([N+](=O)[O-])cc2cn[nH]c12	99%	63%	49%
CCc1nonc1NC(=O)c1oc2c(C)c(C)ccc2c1C	89%	64%	1%
Cc1cccc2nc(-c3ccc(-c4ccc(CN5CCCC5CN)cc4)cc3)[nH]c12.O=C(O)C(F)(F)F (configuration not stated)	99%	65%	28%
CC1CC(C)CN(CCCNc2ccc(C(=O)Nc3ccc(C(F)(F)F)cc3)cc2[N+](=O)[O-])C1 (configuration not stated)	100%	99%	31%
COc1ccc(Cn2c(SCc3ccc(C)cc3)nc3cc(OC)c(OC)cc3c2=N)cc1Cl	92%	7%	50%
O=C(NC1CCN(Cc2ccc(F)cc2)CC1)c1ccc(-c2cccc(C(F)(F)F)c2)s1.O=C(O)C(F)(F)F	83%	11%	88%
Cn1nc2ccc3ccccc3c2nc1=N.I	91%	85%	100%
COc1ccc(-c2ccc(NC(=O)c3ccc(C#N)cc3)cc2)cc1CN1CCNCC1.O=C(O)C(F)(F)F	96%	42%	23%
CC(C)(C)c1cc(C(=O)N2CCN(c3ncccc3C(F)(F)F)CC2)n(Cc2ccccc2)n1	100%	99%	0%
Cc1ccc(C(=O)Nc2cccc(CN3CCCN(Cc4ccc(O)cc4)CC3)c2)cc1.O=C(O)C(F)(F)F	88%	5%	0%

Reference: ChEMBL document CHEMBL1157539, “Thousands of chemical starting points for antimalarial lead identification” (Nature, 2010)
